# ELG1 DNA repair: blocks ELG1-dependent DNA repair in HEK293T cells; HEK293T ELG1-luciferase reporter, luminescence, 16 h; DNA damage induced by 5-fluorouridine; Potency, µM (series often up to 46.1 µM), inactives show at the highest dose activity change, negative = inhibition, actives largely listed as inhibitors; actives 2.3% (n = 330,000); AID 504467; also: % is scaled to controls: 0 for no effect and ±100 for the full control effect; nearly all actives have a fitted effect of over 55% in size
#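 5-Fluorouridine DNA damage + compound/DMSO, 2,000 cells/well, 16 h, 37 °C/5% CO2. ONE-Glo, 30 min RT, luminescence. Readout = decrease in reporter signal.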
# ELG1 genotox: genotoxicity induction in ELG1-luciferase HEK293T cells. Potency, µM (highest dose often 46 µM), for inactives: top-dose activity change, positive = activation, most hits filed as activators. actives 1.3% (n = 330,000). HEK293T ELG1-luciferase reporter, luminescence, 16 h. AID 504466; also: % of control where 0% means no effect; nearly all actives have a fitted effect of over 60% in size
#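 Reporter readout depends on ELG1 protein level, which increases with genetic stress. After 16 hr compound exposure at 37 °C, luciferase activity was quantified using ONE-Glo.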
# NPC1 prom act: activators of NPC1 promoter | Huh7 NPC1 promoter luciferase reporter, 24 h | Potency, µM (series often up to 9.22 µM), for the others: top-dose activation, hits mostly activators | actives 2.4% (n = 320,000); also: % of control where 0% means no effect; nearly all actives have a fitted effect of over 60% in size
#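 Luciferase expression driven by the NPC1 promoter was measured in stably transfected Huh7 cells after a 24 h compound incubation, using a luciferase reagent and a luminescence read.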
# SMN2 splice enh: increases expression of the SMN2 splice variant; AID 1458; HEK293 SMN2-luciferase splicing reporter, luminescence, 30-36 h; Potency, µM (highest dose often 46.1 µM), without a hit: at the highest dose activity change, positive = activation, actives largely listed as activators; actives 2.8% (n = 210,000); also: % of control where 0% means no effect; nearly all actives have a fitted effect of over 55% in size
#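 HEK293 cells carry an SMN2 […]–luciferase reporter in which exon 7 inclusion puts luciferase in frame. Cells were plated 10-12 h before compound addition, then incubated 30-36 h at 37C. ONE-Glo luminescence was read; sodium butyrate at 4.5 mM final served as control.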
# FLuc modulator: counter-screen for miR-21 project: firefly luciferase inhibitors or activators. actives 6.9% (n = 360,000). AID 588342. purified FLuc, Km substrates, luminescence inhibition. Potency, µM (doses to about 57.5 µM), for the others: at the highest dose activity change, negative = inhibition, actives largely listed as inhibitors;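 also: plate controls were vehicle for no effect and reference inhibitor for full effect; nearly all actives have a fitted effect of over 55% in size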
# Target sequence (P08659 whole entry, looked up): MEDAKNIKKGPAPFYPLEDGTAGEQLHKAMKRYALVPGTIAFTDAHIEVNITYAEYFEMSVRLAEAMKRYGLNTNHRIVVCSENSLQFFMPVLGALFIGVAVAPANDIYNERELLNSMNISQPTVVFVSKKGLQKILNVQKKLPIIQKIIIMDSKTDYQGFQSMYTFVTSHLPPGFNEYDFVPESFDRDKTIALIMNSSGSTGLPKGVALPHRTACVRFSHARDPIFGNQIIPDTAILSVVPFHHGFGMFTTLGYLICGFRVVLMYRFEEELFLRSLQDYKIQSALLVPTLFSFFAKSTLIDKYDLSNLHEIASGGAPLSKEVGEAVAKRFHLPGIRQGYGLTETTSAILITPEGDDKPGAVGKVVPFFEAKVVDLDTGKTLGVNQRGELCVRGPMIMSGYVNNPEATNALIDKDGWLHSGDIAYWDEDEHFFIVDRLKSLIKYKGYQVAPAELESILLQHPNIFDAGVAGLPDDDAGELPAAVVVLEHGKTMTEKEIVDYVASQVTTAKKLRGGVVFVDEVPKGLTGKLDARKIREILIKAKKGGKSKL
#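 Purified P. pyralis luciferase, 10 nM final, with Km-level 10 uM D-luciferin and 10 uM ATP in 50 mM Tris acetate pH 7.5, 10 mM Mg acetate, 0.01% Tween-20, 0.05% BSA; 6-point qHTS titration about 60 µM downward; luminescence read.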
# Rab9 prom act: activates the Rab9 promoter; Huh7 Rab9 promoter-luciferase reporter, luminescence, 24 h; Potency, µM (doses to about 9.22 µM), inactives show at the top dose activation, negative = inhibition, most hits filed as activators; actives 2.8% (n = 320,000); AID 485297; also: % of control where 0% means no effect; nearly all actives have a fitted effect of over 60% in size
#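 Cell-based reporter: Huh7 stable for Rab9 promoter-driven luciferase, plated in reduced-serum medium with 10% FBS at 1500 cells/well, compound-treated 24 h at 37 °C, luminescence read after 10 min reagent.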
# * marks the source's active call; other numbers are inactive results; ? = inconclusive; · = no result shown; [ ] = dose if it differs, or a comment. Rows were chosen to be rich in hits. Some 9.2% of all compounds tested hit in one or more screens of this group. Calls follow the shape of the dose curve; as a rule, active = well fitted curve in the direction sought with a large enough effect; inconclusive = small, poorly fitted or top-dose-only effect, or another doubt; inactive = no such curve, though single readings can be large; an effect the other way counts as inactive or inconclusive. Potency is read from the fitted curve at half-maximal effect.
SMILES,ELG1 DNA repair,ELG1 genotox,NPC1 prom act,SMN2 splice enh,FLuc modulator,Rab9 prom act
CN(CCC#N)C(=O)COC(=O)c1ccc2[nH]c3c(c2c1)CCCC3,?,-4%,-1%,?,?,9%
O=C(Nc1ccc2c(c1)OCCO2)c1ccc(Br)o1,?,?,1.3µM*,14µM*,2.1µM*,1.6µM*
O=C(NCC1CCCO1)C(c1ccncc1)N(Cc1cccs1)C(=O)CN1C(=O)c2ccccc2S1(=O)=O (stereo not drawn),-6%,10%,-3%,·,13µM*,-4%
Cc1ccnc(SCC(=O)c2cccs2)n1,?,?,3.5µM*,?,?,3.2µM*
CCOc1ccc(C(=O)Nc2cccc3ncccc23)cc1Br,-19%,0%,-4%,-12%,-13%,-13%
O=C(O)/C=C/c1ccc(/C=C/C(=O)O)cc1,·,·,·,8%,·,·
Cc1ccc(NC(=O)Cc2noc3ccccc23)cc1,?,?,?,?,21µM*,?
CCCOc1ccc(C(=O)CCC(=O)OCC(=O)Nc2cccc(S(N)(=O)=O)c2)cc1,?,2%,0%,·,11µM*,-6%
O=C(Nc1ccc(Cl)cc1)N1CCC(c2ccccc2)C1 (stereo not drawn),?,?,1.6µM*,13µM*,3.8µM*,1.1µM*
Nc1nonc1-n1nnc(C(=O)N/N=C/c2cccs2)c1-c1ccc2c(c1)OCO2,4%,-2%,-8%,·,-5%,1%
O=C(COC(=O)c1cc([N+](=O)[O-])ccc1N1CCOCC1)c1ccc(OC(F)F)cc1OC(F)F,21µM*,0%,-4%,·,1%,2%
CCn1cc(/C=N\NC(=O)c2csc3ccccc23)c(C)n1,?,29%,1%,-11%,?,9%
COc1cc(Cl)c(S(=O)(=O)NCCCn2ccnc2)cc1Cl,3%,-1%,3%,·,-3%,9%
COc1ccc2oc(C(=O)OCC(=O)N3CCN(S(=O)(=O)c4ccccc4)CC3)c(C)c2c1,-15%,-2%,-2%,·,4%,-1%
O=C(N/N=C/c1ccccn1)c1ccc(Br)o1,-8%,5%,-4%,-12%,-22%,0%
CC1Nc2ccccc2C(=O)N1NS(=O)(=O)c1ccccc1 (stereo not drawn),-9%,-1%,-1%,-5%[1.84 µM],3%,-6%
Cc1ccc(/C=C/C(=O)Nc2ccc(Oc3ccccc3)cc2)o1,?,9%,-5%,-47%,6µM*,1%
CCN(CC)c1ccc(NC(=O)Nc2cccc3ccccc23)cc1,?,16%,?,·,2.1µM*,18%
COc1ccc(NC(=O)c2c(NCc3sccc3C)sc3c2CCCCC3)c(OC)c1,·,·,·,·,-17%,·
O=C(O)c1ccc(NCCc2ccc(Cl)cc2)c([N+](=O)[O-])c1,-2%,1%,-4%,1%,?,-3%
N#Cc1c(N2CCOCC2)nsc1-c1ccc(C(F)(F)F)cc1,?,?,?,·,7.6µM*,?
Cc1cc(/C=C2/C(=O)N(C)C(=S)N2C)ccc1N1CCCC1,?,?,?,13µM*,4.8µM*,?
O=C(Nc1ccc2oc(-c3cccnc3)nc2c1)c1cc2ccccc2o1,18µM*,-18%,9%,-21%,?,3%
COc1ccc(C(=O)Nc2ccccc2C(N)=O)cc1,?,?,3.2µM*,32µM*,-22%[2.3 µM],2µM*
CCCS(=O)(=O)NCCc1sc2nc(-c3ccc(F)cc3)nn2c1C,·,·,·,·,-20%,·
SMILES,ELG1 DNA repair,ELG1 genotox,NPC1 prom act,SMN2 splice enh,FLuc modulator,Rab9 prom act
CN(C)c1ccc(NC(=O)c2cccc(C(=O)Nc3ccc(N(C)C)cc3)n2)cc1,?,5%,2.8µM*,14µM*,1.5µM*,3.2µM*
COc1cccc2[nH]c3c(N4CCCCC4)ncnc3c12,?,27%,28%,4%,13µM*,10%
O=C1c2ccccc2C(O)N1c1cccnc1 (stereo not drawn),12%,1%,0%,2%,-2%,-9%
COc1cc(C(=S)N2CCOCC2)ccc1OS(=O)(=O)c1ccc(NC(C)=O)cc1,12µM*,-2%,-11%,-41%,-1%,-9%
CCCOc1ccccc1C1NC(=O)NC(C)=C1C(=O)OCCOC (stereo not drawn),6%,2%,-4%,?,3%,-6%
CCOC(=O)C1CCN(Cc2cc(=O)oc3c(C)c(C)ccc23)CC1,?,-6%,-3%,·,-10%,-15%
CNC(=O)CSc1cn(CC(=O)N(C(C)C)C(C)C)c2ccccc12,0%,-4%,1%,-7%,-3%,-8%
O=C(N/N=C/c1ccncc1)c1cc(-c2ccc(Br)s2)[nH]n1,4%,1%,11%,·,15µM*,-2%
O=C(c1ccc(CSc2ccc(Cl)cc2)cc1)N1CCCC1,0%,10%,24%,8%,19µM*,?
O=C(COC(=O)CNC(=O)c1ccccc1)Nc1ccc(Cl)cc1C(F)(F)F,-1%,0%,0%,5%,0%,-5%
Cc1cc(-c2nc3ncccc3o2)ccc1N,?,?,?,11µM*,17µM*,?
COc1ccc(-c2nnn(CC(=O)N(CC(=O)NC3CCCC3)c3ccccc3F)n2)cc1OC,-5%,7%,-1%,·,0%,0%
O=C(Cn1c(=O)n(-c2ccccc2)c(=O)c2sccc21)NCc1ccccc1,?,17%,-1%,-11%,2%,-1%
COc1cccc(N(Cc2nnc3n2CCCCC3)C(=O)Nc2cccc(Cl)c2)c1,·,·,·,·,-5%,·
O=C(C1CCN(S(=O)(=O)c2cccnc2)CC1)N1CCN(c2cccc(Cl)c2)CC1,21µM*,-12%,1%,-43%,0%,-25%
CC(=O)c1ccc(-c2ccc(C(=O)N3CCC(C(N)=O)CC3)o2)cc1,?,?,?,·,?,29%
COc1ccccc1N(C)S(=O)(=O)c1ccc(C(=O)Nc2nccs2)cc1,?,-9%,-1%,·,-10%,-2%
Cc1cc(/C=C(/C#N)C(=O)Nc2ccccc2)c(C)n1-c1cccnc1,?,1%,?,1%,1.5µM*,4µM*
CN1CCSc2ccc(C(=O)Nc3cc(F)ccc3F)cc21,?,2.6µM*,1.3µM*,·,2.1µM*,0.89µM*
O=C(CSc1nc(NS(=O)(=O)c2ccccc2)cc(=O)[nH]1)Nc1ccc(F)cc1,?,0%,-5%,13%,7%,-1%
O=C(Nc1ccc2oc(-c3ccc4ccccc4c3)nc2c1)c1ccc(Cl)c(Cl)c1,·,·,·,3%,-7%,·
CCn1cc(C(=O)O)c(=O)c2cnc(N3CCN(C(=S)Nc4ccc(F)cc4)CC3)nc21,-1%,-2%,-21%,·,-3%,1%
O=C(O)c1ccc2c(c1)C(=O)N([C@H](Cc1ccc3ccccc3c1)C(=O)O)C2=O,·,·,-2%,·,3%,3%
